# Screens deposited in PubChem by Broad Institute.
# This is a sample that favours compounds with a hit; in the whole collection about 2.7% have one here.
# INS-1E GSIS act – GLuc luminescence reporter in INS-1E cells, primary screen for activators of glucose-dependent secretion of insulin. 370,000 tested, 0.61% active. activation, % at 16.6 µM. AID 743287. INS-1E GLuc reporter insulin secretion, 2-3 h;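 active = lowest replicate activation of at least 40%, so every replicate reaches that level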;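 note: 0% = median of neutral control wells and 100% = median of IBMX positive control wells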
# PGC1a acetyl inh – modulators of PGC1a acetylation | 350,000 tested, 0.17% active | AID 651687 | U2OS PGC1a acetylation, AlphaScreen anti-acetyl-lysine; with virally co-expressed GCN5 acetyltransferase | inhibition, % at 15.6 µM;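 active = every replicate shows inhibition of at least 40%; inconclusive = mean inhibition at least 40% but some replicate below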;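 note: 0% = neutral control wells and 100% = positive control wells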
# Env fusion inh – blocks HIV Env-driven cell-cell fusion; HeLa-JRFL Env/CEM21 cell fusion, luciferase; inhibition, % at 12.3 µM; 360,000 tested, 1.1% active; AID 651610;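 active = mean replicate inhibition score of at least 50 and every replicate individually at or above 50; inconclusive = only one of the two criteria met; inactive = mean below 50 and not all replicates reaching 50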;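 note: 0% = plate neutral controls and 100% = maraviroc near 300 nM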
# F508del corr – correctors of CFTR F508del function in bronchial epithelial cells; 350,000 tested, 0.36% active; activity (quench increase), % at 7.58 µM; CFBE cells, YFP halide quenching; stimulated with forskolin plus potentiator P3; % fluorescence drop versus neutral controls;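 active = mean added fluorescence quench of at least 8% versus neutral control, with both replicates also reaching 8%; inconclusive = only one of the mean or replicate conditions met; inactive = mean below 8% and not both replicates reaching 8%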;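 note: cells transiently co-express mutant CFTR-F508del with the halide-sensitive YFP; corrector assay measuring rescue of mutant channel to the surface after 24 h compound exposure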
# EWS-Fli block – EWS/Fli transcriptional activity inhibition | A673 NR0B1-luciferase reporter, viability-normalised | inhibition, % at 12.6 µM | 350,000 tested, 0.67% active;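 active = mean inhibition of at least 50% after viability correction, with every replicate also passing that limit; inconclusive = mean reaches 50% but only one of two replicates passes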;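 note: firefly luciferase signal divided by Alamar Blue viability fluorescence both relative to DMSO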
# PAX8 reporter – inhibitors of PAX8 transcriptional activity in RMG-I cells. RMG-I TPO-luciferase reporter, SteadyGlo, 24 h. inhibition, % at 12.6 µM. 360,000 tested, 1.2% active;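 active = mean replicate inhibition at least 60% with every replicate also reaching 60%; inconclusive = only one of the two criteria is met; inactive = mean below 60% and not all replicates reaching 60%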;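 note: luciferase light reporting Pax8 driven TPO promoter activity; plate controls were median of neutral control wells for no effect and mitoxantrone controls for full effect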
# Numbers without * were called inactive; i = inactive; ? = inconclusive; . = no result shown; [ ] = remark or other dose.
SMILES,INS-1E GSIS act,PGC1a acetyl inh,Env fusion inh,F508del corr,EWS-Fli block,PAX8 reporter
COCC(=O)Nc1ccc2c(c1)C(=O)N(C)C[C@H](OC)[C@@H](C)CN(Cc1ccccc1OC)[C@@H](C)CO2,-11,9,.,0,-4,.
C[C@@H]1CCCCO[C@@H](CN(C)C(=O)NC2CCCCC2)[C@@H](C)CN([C@@H](C)CO)C(=O)c2cc(NC(=O)Nc3ccccc3)ccc2O1,3,-3,-10[16.7 µM],0,8,-8
CC(C)N(C(=O)[C@H]1C[C@H](CC(=O)NCC23CC4CC(CC(C4)C2)C3)C(=O)N2CCc3c([nH]c4ccc(Cl)cc34)[C@]12C)C(C)C,2,.,.,-2,3,67*
CCC(=O)N[C@H]1CC[C@H](CCNC(=O)Nc2ccc(F)cc2)O[C@H]1CO,9,-4,2[16.7 µM],2,-3,1
Cc1cccn2c(=O)c3cc(C(=O)NCCN4CCOCC4)c(=N)n(Cc4ccc(F)cc4)c3nc12,22,.,30,1,.,75*
C=CC(=O)Nc1cccc(Oc2ncnc3[nH]cc(-c4cnc5ccccc5c4)c23)c1,.,14,57*,-1,-8,47
O=C(Nc1ccc(CN2CCOCC2)cc1)c1ccc(Cl)cc1,7,.,-33,-1,-118,-53
CC(=O)N(c1cccc(C)c1)S(=O)(=O)c1ccc(Cl)cc1,-5,53*,-15,-2,-1,3
O=C(N/N=C/c1cc([N+](=O)[O-])ccc1O)c1cccc2ccccc12,18,.,13,3,24,69*
CC(C)(C)S(=O)N1Cc2cc(C(=O)NCC(F)(F)F)nc(-c3cccc(-c4cccc(F)c4)c3)c2[C@@H]1CCO (some centres not stated),-4,-11,-9,8,20,70*
CCCCN(CCCNC(=S)NCCCc1cnc[nH]1)c1ccc(Br)cn1,72*,.,-13,-2,-8,0
CSc1cccc(N2CC(C(=O)NCCN3C(=O)S/C(=C\c4cccnc4)C3=O)CC2=O)c1 (configuration not stated),-10,75*,-1,4,5,-4
NC(N)=N/N=C/c1ccc(OCc2ccccc2Cl)cc1,51*,-7,.,-3,58*,.
O=[N+]([O-])c1ccc(NN=Cc2cccc3ccccc23)nc1,11,-24,-13,-1,-24,-10
Cc1ccc(S(=O)(=O)N2CC[C@@H]3[C@H]2c2cc(-c4cccc(C#N)c4)ccc2N(C)[C@H]3CO)cc1,1,-5,.,3,-1,9
COCCNC(=O)C[C@@H]1CC[C@H]2[C@H](COc3ccc(NC(=O)COC)cc3C(=O)N2C)O1,4,-2,-2[16.7 µM],0,-5,-2
Cc1ccc(S(=O)(=O)N2CCCC2)cc1C(=O)O,.,59*,-38,.,.,4
C/C(=N\NC(=O)c1cc(C)[nH]n1)c1cccs1,8,-2,-16,1,-81,-57
O=C(/C=C/Nc1ccccc1F)c1ccc(Br)cc1,10,.,-267,.,.,-120
Cc1cc(N/N=C/c2ccc(O)c(C)c2O)nc(-c2ccccc2O)n1,3,.,-36,.,.,97*
Cc1ccc(S(=O)(=O)Nc2ccc3c(c2)CC(=O)N([C@H](C)CO)C[C@@H](C)[C@H](CN(C)C(=O)NC(C)C)O3)cc1,9,5,.,0,-6,-7
CCOc1cccc2sc(NC(=O)CCS(=O)(=O)c3ccccc3)nc12,2,19,-17,-3,2,87*
CC(=O)Nc1ccc(S(=O)(=O)NCc2cccnc2)cc1,-7,.,-40,.,.,.
C[C@@H]1CCCCO[C@H](CN(C)C(=O)c2ccccc2)[C@H](C)CN([C@@H](C)CO)C(=O)c2cc(NC(=O)Nc3ccc(C(F)(F)F)cc3)ccc2O1,20,17,30[16.7 µM],5,10,87*
CN(C)CCCN(C(=O)c1ccco1)c1nc2c(F)cccc2s1,41*,3,-7,3,-1,-21
SMILES,INS-1E GSIS act,PGC1a acetyl inh,Env fusion inh,F508del corr,EWS-Fli block,PAX8 reporter
CCOC(=O)CSc1nc(Cc2ccccc2)nc2ccccc12,19,.,56*,-2,-9,-6
CC(O)c1nc2ccccc2n1C1CCCCC1 (configuration not stated),63*,-2,.,.,.,.
COCC(=O)Nc1ccc2c(c1)OC[C@@H](C)N(C(=O)NC(C)C)C[C@H](C)[C@@H](OC)CN(C)C2=O,3,.,4[16.7 µM],1,4,-10
Cn1cnc([N+](=O)[O-])c1S(=O)(=O)Oc1cccc2ccccc12,21,-63,-1,-6,50,80*
O=C1C=C(c2ccc3ncccc3c2)C[C@@H](c2ccc3c(c2)OCO3)C1,7,.,9,9.8*,63*,14
CCCCCCOc1ccc(/C(N)=N/O)cc1,.,-24,.,.,.,.
C[C@H]1CCCCO[C@H](CN(C)Cc2ccc(C(F)(F)F)cc2)[C@@H](C)CN([C@@H](C)CO)C(=O)c2cc(NC(=O)c3ccccc3)ccc2O1,-23,10,59*[16.7 µM],1,21,85*
O=C(COC(=O)c1cc([N+](=O)[O-])ccc1N1CCOCC1)Nc1ccc(Cl)cn1,15,.,-165,1,.,61*
C=C1CCC[C@]2(C)C[C@H]3OC(=O)C(CN(C)CC(OC)OC)[C@H]3CC12 (some centres not stated),13,.,22,-7,9,63*
COc1ccc(CN2C(=O)CSCC2=O)cc1OC,1,-5,-7,-3,6,9
CCc1nnc(NC(=O)c2nc(S(=O)(=O)Cc3ccccc3)ncc2Cl)s1,6,.,32,1,.,24
C[C@H](CO)N1C[C@H](C)[C@H](CN(C)S(=O)(=O)c2cccs2)Oc2ccc(NC(=O)Nc3ccc4c(c3)OCO4)cc2CC1=O,-43,-18,99*,2,17,34
CCOC(=O)c1c(CS(=O)(=O)c2ccccc2)n(C)c2cc(Br)c(O)cc12,.,-20,31,.,7,13
COC(=O)c1nn(-c2ccc(OC)cc2)c(=O)cc1Oc1ccccc1,.,1,1,.,.,.
O=C(NCc1cccnc1)/C(=C\c1ccc(-c2ccc(Cl)c(Cl)c2)o1)S(=O)(=O)c1ccccc1,-12,59*,i,-7,40,91*
O=[N+]([O-])c1cccc(COc2ccccc2CN2CCCCC2)c1,56*,3,-99,2,6,1
O=C(COc1ccc2c3c(c(=O)oc2c1)CCC3)N1CCCC1,17,1,-13,2,-19,-28
